A short description of experiment [1]: qHTS assay for measurement of the activity of small molecule inhibitors on Zika virus induced Caspase-3 activity in human astrocytoma cells (AID 1224859). In a few lines:
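SNB-19 astrocytoma cells, 250/well, pretreated 1 h with compounds, then Zika virus at 2 FFU/cell for 6 h at 37 C; Caspase-Glo 3/7 luminescence after 30 min; percent inhibition normalised to uninfected and infected controls.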

The nature of experiment [2]: Natriuretic polypeptide receptor (hNpr1) antagonism - Pilot counterscreen GloSensor control cell line (AID 1347045; calls by dose curve; note: series mostly up to about 38 µM). A digest of the protocol: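 This counterscreen uses HEK293 cells expressing the GIP/pGS-40F cGMP biosensor. Compound-treated cells are challenged with 50 uM sodium nitroprusside, and the luciferase signal is compared before and after stimulation.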
Experiment [3] has as its target Atrial natriuretic peptide receptor 1 (Homo sapiens) (UniProt P16066). The experiment is described as follows: Natriuretic polypeptide receptor (hNpr1) antagonism - Pilot screen (AID 1347049; calls by dose curve;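 note: agonist-evoked cGMP luminescence read 20 min after hNppA addition; series mostly up to about 58 µM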). A digest of the protocol:
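Readout is cGMP-driven firefly luciferase luminescence in HEK293 cells carrying hNpr1 and a PDE5-domain GloSensor, read before and 20 min after 0.1 nM hNppA stimulation. Cells had 2% substrate reagent for 2 h and test compound for 30 min.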

The target of experiment [4] is Atrial natriuretic peptide receptor 2 (Homo sapiens) (UniProt P20594). The experiment is described as follows: Natriuretic polypeptide receptor (hNpr2) antagonism - Pilot subtype selectivity assay (AID 1347050; calls by dose curve; note: potency is the fitted concentration of half-maximal effect). A digest of the protocol: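 Pilot selectivity screen against hNpr2: HEK293 cGMP-sensor cells are treated with LOPAC1280 compounds, then with hNppC peptide at 1 nM final. The cGMP-driven luminescence change over 20 min at room temperature is the read-out.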

Experiment [5] in a line: NS1 protein of Zika virus - qHTS assay to identify small molecule inhibitors in human HEK 293 cells (AID 1347053). Note: series mostly up to about 46 µM; nearly all actives have a fitted effect of over 55% in size. A digest of the protocol: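 HEK 293 cells pretreated with compound for 1 h, then infected with ZIKV MR766 (MOI 0.5) for 24 h at 37 C. NS1 detected by TR-FRET with two anti-NS1 antibodies; normalized to uninfected (0%) and infected (100%) wells.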
The target in experiment [6] is T1, Tyrosine-protein phosphatase non-receptor type substrate 1 (Homo sapiens) + Leukocyte surface antigen CD47 (Homo sapiens) (UniProt P78324+Q08722). The experiment is described as follows: CD47-SIRPalpha protein protein interaction - LANCE assay qHTS validation (AID 1347057; active = well fitted curve in the direction sought with a large enough effect in the signal ratio, with a control signal flat, not every such curve was filed as active; the % refers to the signal ratio; note: series mostly up to about 38 µM). In a few lines:
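First, His-tagged CD47 and Eu-labelled anti-His antibody met the compound for 30 min; next, site-specifically biotinylated SIRPalpha was added for 30 min; finally streptavidin-APC was added before reading the TR-FRET ratio.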
(In general: Time-resolved FRET reads energy transfer from a long-lived donor to a nearby acceptor.)

For experiment [7], the target named is T1, Tyrosine-protein phosphatase non-receptor type substrate 1 (Homo sapiens) + Leukocyte surface antigen CD47 (Homo sapiens). The experiment is described as follows: CD47-SIRPalpha protein protein interaction - HTRF assay qHTS validation (AID 1347058; active = well fitted curve in the direction sought with a large enough effect in the signal ratio, not every such curve was filed as active; the % refers to the signal ratio;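 note: recombinant soluble extracellular CD47 with His tag and biotinylated SIRPalpha domains; series mostly up to about 38 µM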). In a few lines: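 TR-FRET read (Ch1/Ch2 ratio) of soluble extracellular CD47 and Avi-biotinylated SIRPalpha domains in PBS pH 7.4 with 0.05% IGEPAL; 7-point compound titration. Sequential 30 min room-temperature steps; non-biotinylated SIRPalpha as control inhibitor.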

For experiment [8] the target is unchanged. The experiment is described as follows: CD47-SIRPalpha protein protein interaction - Alpha assay qHTS validation (AID 1347059).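 Note: bead proximity luminescence from CD47 binding SIRPalpha after compound preincubation with SIRPalpha.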 A digest of the protocol:
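Binding is measured by AlphaScreen proximity: Ni-NTA acceptor beads capture His-CD47, streptavidin donor beads capture biotin-SIRPalpha. Each of three additions (SIRPalpha with compound, CD47, beads) incubates 30 min at room temperature protected from light.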
Background: qHTS replaces the single test concentration by a dilution series.

Experiment [9] concerns the target Parathyroid hormone/parathyroid hormone-related peptide receptor (Homo sapiens) (UniProt Q03431). The experiment is described as follows: qHTS for PTHR1 Agonists: Optimization Screen against the NCGC LOPAC library (AID 1347079).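 Note: GloSensor cAMP luminescence in HEK-293 GP2 cells expressing human PTHR1 with IBMX.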 A digest of the protocol: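 Compounds were tested across a qHTS titration. PTHR1-expressing GP2 cells report cAMP rises via GloSensor luminescence after 1 hr compound exposure at 37C with IBMX present.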

The target of experiment [10] is N-terminal Xaa-Pro-Lys N-methyltransferase 1 (Homo sapiens) (UniProt Q9BV86). The experiment is described as follows: qHTS Assay for Inhibitors of N-terminal methyltransferase 1 (NTMT1): LOPAC validation of the NTMT1 SAHH-coupled ThioGlo3 Assay (AID 1347143).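 Note: SAH from peptide methylation measured as thiol fluorescence via SAHH coupling and ThioGlo3; nearly all actives have a fitted effect of over 70% in size.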 Note: potency is the fitted concentration of half-maximal effect. In a few lines:
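Inhibition of NTMT1 methylation of peptide SPKRIA is followed by converting SAH with SAHH and labelling the released thiol with ThioGlo3. Plates are read at 340/450nm before and 30 min after reagent addition, both at room temperature.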

The test system of experiment [11] is Zika virus NS2B-NS3 protease (unlinked). The experiment is described as follows: Optimization of GU AMC qHTS for Zika virus inhibitors: Unlinked NS2B-NS3 protease assay (AID 1347151). Note: nearly all actives have a fitted effect of over 80% in size. Note: potency is the fitted concentration of half-maximal effect. In a few lines:
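Unlinked protease (25 nM final); buffer 10 mM Tris-HCl pH 8.0 + 0.01% Tween 20; AMC substrate; 15 min RT, dark; Δfluorescence normalized to no-inhibitor/no-enzyme controls; 4-parameter Hill fit.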

A further experiment deals with Furin (Homo sapiens) (UniProt P09958). The experiment is described as follows: Furin counterscreen qHTS for Zika virus inhibitors (AID 1347149). Note: potency is the fitted concentration of half-maximal effect; nearly all actives have a fitted effect of over 70% in size. In a few lines: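 Fluorogenic cleavage of BOC-RVRR-AMC (2 microM final, Km ~15 µM) was monitored (ex 340, em 450 nm) at 37C after 15 min RT preincubation of 5 nM furin with compounds in HEPES pH 7.0 buffer with CaCl2 and Triton X-100. Percent inhibition was fitted to a 4-parameter Hill curve.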
Background: A counterscreen serves to expose hits that act by an unwanted route or on another target.

A number with no mark means an inactive call. Records with an inconclusive call do not appear. Activity calls are given as the source filed them. Unless noted, calls come from the whole dose curve; as a rule, active = well fitted curve in the direction sought with a large enough effect; inconclusive = small, poorly fitted or top-dose-only effect, or another doubt; inactive = no such curve, though single readings can be large; an effect the other way counts as inactive or inconclusive.

Sequence of Parathyroid hormone/parathyroid hormone-related peptide receptor (Homo sapiens) (Q03431 whole entry, looked up): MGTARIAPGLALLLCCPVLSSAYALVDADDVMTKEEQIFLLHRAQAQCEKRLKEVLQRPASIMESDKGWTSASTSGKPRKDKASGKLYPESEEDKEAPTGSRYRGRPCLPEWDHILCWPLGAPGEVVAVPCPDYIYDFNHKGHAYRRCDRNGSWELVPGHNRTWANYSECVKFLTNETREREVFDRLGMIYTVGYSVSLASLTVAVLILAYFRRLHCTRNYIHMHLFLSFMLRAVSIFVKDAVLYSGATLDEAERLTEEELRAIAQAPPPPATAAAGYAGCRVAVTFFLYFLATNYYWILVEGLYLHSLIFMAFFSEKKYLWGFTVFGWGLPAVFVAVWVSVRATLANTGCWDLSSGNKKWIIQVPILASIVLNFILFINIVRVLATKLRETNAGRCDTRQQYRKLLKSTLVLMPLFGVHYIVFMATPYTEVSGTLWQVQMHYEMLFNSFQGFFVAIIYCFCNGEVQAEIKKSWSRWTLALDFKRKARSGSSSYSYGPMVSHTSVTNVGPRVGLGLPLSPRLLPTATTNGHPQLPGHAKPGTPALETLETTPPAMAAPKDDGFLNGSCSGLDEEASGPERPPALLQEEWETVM
Sequence of Atrial natriuretic peptide receptor 1 (Homo sapiens) (P16066 whole entry, looked up): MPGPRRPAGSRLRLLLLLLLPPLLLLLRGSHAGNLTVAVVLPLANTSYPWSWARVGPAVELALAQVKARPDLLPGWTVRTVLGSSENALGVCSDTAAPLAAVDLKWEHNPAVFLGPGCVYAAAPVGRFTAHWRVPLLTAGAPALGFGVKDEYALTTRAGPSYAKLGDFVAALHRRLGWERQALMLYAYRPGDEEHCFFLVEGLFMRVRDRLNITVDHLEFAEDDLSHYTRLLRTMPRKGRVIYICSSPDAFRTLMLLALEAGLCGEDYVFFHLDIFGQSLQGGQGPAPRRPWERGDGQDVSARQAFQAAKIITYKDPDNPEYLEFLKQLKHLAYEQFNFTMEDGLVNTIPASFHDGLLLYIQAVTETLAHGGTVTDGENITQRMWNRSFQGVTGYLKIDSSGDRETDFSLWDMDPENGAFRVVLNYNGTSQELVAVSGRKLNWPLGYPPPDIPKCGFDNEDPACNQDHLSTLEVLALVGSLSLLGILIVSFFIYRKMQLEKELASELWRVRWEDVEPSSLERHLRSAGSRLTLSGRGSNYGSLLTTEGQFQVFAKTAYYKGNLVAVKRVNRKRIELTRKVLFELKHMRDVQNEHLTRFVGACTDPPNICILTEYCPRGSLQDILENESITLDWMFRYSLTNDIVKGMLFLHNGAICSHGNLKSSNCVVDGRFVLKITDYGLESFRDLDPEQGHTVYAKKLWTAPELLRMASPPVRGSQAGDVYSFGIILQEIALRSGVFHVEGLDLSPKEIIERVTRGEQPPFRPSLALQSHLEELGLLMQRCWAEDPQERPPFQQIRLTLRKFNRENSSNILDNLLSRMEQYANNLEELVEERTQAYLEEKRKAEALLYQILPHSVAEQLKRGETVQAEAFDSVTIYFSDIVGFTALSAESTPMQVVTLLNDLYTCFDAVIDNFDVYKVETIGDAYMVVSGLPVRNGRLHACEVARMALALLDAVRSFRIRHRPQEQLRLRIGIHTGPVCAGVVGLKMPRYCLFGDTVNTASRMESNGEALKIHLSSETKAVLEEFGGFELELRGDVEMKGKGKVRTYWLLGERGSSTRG
Sequence of N-terminal Xaa-Pro-Lys N-methyltransferase 1 (Homo sapiens) (Q9BV86 whole entry, looked up): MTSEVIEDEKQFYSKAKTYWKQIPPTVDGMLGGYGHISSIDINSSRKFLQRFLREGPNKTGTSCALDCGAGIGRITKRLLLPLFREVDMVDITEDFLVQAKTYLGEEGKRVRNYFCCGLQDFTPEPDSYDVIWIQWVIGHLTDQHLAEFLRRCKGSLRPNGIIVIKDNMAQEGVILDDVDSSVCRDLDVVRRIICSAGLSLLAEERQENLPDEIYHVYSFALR
Sequence of Atrial natriuretic peptide receptor 2 (Homo sapiens) (P20594 whole entry, looked up): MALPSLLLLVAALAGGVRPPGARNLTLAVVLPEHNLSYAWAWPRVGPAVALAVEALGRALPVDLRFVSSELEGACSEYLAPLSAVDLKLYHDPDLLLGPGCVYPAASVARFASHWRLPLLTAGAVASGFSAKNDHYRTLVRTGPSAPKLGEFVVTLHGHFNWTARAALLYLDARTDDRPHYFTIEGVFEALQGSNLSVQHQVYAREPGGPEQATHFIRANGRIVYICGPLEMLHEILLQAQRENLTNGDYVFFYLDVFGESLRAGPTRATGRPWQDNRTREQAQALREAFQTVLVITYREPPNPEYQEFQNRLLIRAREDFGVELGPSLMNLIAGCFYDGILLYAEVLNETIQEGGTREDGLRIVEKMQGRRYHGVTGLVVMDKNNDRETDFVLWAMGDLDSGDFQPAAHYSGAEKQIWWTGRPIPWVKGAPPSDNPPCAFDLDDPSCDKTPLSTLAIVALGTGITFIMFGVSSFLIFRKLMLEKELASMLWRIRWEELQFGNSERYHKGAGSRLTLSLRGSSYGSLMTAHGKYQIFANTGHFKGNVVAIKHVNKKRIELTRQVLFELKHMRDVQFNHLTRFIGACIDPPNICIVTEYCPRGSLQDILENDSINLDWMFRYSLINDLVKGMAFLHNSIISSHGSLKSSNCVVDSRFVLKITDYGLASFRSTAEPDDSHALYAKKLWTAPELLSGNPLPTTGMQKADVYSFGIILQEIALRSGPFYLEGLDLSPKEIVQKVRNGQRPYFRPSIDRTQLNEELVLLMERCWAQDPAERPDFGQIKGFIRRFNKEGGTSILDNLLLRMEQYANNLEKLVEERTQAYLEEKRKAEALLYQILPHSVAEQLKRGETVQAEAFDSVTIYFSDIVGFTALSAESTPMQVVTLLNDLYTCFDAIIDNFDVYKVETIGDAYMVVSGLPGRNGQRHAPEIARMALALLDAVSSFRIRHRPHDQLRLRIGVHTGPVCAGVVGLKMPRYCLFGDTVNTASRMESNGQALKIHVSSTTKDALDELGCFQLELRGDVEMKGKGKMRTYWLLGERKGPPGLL
T1 sequence (P78324 whole entry, looked up): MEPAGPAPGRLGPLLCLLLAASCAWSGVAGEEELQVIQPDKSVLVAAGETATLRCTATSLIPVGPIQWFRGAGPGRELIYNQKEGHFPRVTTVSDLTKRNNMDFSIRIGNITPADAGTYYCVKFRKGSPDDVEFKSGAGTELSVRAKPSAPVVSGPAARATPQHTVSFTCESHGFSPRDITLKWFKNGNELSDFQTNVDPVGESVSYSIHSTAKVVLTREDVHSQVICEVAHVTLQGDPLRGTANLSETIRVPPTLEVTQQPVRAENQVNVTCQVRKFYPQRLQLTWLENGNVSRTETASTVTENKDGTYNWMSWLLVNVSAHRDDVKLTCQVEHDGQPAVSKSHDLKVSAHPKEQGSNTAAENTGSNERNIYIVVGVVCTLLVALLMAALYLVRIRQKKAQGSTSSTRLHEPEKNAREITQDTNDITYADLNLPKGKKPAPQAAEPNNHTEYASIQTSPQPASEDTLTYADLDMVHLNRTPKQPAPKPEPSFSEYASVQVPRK
T1 sequence (Q08722 whole entry, looked up): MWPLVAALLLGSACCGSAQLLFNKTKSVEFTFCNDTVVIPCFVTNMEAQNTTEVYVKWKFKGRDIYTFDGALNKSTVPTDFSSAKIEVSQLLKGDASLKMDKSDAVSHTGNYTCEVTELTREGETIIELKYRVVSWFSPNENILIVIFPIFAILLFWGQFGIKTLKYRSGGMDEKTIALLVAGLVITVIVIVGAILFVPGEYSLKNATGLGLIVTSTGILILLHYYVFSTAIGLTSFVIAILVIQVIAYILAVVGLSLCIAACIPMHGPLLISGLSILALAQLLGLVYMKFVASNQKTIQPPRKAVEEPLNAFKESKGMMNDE
Sequence of Furin (Homo sapiens) (P09958 whole entry, looked up): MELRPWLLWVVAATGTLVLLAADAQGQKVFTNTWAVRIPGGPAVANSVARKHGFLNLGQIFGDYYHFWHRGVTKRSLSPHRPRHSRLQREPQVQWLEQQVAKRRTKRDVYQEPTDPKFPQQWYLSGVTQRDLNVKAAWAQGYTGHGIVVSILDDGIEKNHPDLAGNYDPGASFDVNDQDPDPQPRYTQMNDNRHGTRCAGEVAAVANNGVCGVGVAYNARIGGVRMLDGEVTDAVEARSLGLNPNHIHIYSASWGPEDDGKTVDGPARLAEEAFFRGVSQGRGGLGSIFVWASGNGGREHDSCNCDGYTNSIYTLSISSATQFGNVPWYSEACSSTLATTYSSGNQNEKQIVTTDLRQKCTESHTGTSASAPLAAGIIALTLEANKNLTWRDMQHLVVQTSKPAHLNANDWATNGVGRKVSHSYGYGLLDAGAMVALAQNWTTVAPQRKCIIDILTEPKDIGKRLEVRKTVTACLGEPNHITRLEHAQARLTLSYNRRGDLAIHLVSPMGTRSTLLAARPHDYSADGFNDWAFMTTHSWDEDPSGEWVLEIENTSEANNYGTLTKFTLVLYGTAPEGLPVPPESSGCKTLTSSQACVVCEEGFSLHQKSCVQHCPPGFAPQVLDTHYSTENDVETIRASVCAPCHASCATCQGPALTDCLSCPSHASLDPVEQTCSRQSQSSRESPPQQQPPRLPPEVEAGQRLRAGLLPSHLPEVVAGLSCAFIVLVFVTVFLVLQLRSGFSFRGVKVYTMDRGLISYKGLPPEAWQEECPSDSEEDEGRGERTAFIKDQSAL

For the compound `CCCCCCCCCCC(C)(C)C(=O)Nc1c(OC)cc(OC)cc1OC`, the Potency result in [1], in experiment [2], in experiment [3], in experiment [4], in experiment [5] and in experiment [6] was “inactive” in each case. Also, the Potency result in [8], in experiment [9] and in experiment [10] was “inactive” in each case. Further, the outcome in experiment [7] was inactive.
With `N[C@H](C(=O)O)[C@H]1C[C@@H]1C(=O)O`, the Potency entry in [1], in [2], in [3], in experiment [4], in experiment [5] and in [8] was “inactive” each time. For the same compound, the Potency entry in [9], in [10] and in [11] was “inactive” throughout. For the same compound, in [7], the outcome was inactive.
Regarding `CCCCCCCCCCC/C=C\C(C)(C)/C=C\CCCC(=O)O`, the Potency result in experiment [1], in experiment [3], in experiment [4], in experiment [5], in experiment [6] and in experiment [8] was “inactive” each time. Also, the Potency result in experiment [9] and in experiment [10] was “inactive” throughout. For the same compound, in [7], the result was inactive. The Potency in [11] is 6.7 µM (active).
`C[C@H](O)C(=O)C1=Nc2c(nc(N)[nH]c2=O)NC1`: the Potency entry in experiment [1], in experiment [2], in experiment [3], in experiment [4], in experiment [5] and in experiment [6] was “inactive” in each case. Moreover, the Potency entry in experiment [8] and in [9] was “inactive” each time. The Potency in [10] was 44.7 µM (active); in [11], 23.8 µM (active).
For the compound `CC(C)NC[C@H](O)COc1cccc2ccccc12`, the Potency entry in [1], in experiment [2], in [3], in experiment [4], in experiment [5] and in experiment [8] was “inactive” throughout. Also, the Potency entry in experiment [9] is “inactive”. The outcome in experiment [7] was inactive.
With `NCCC1CCCC(CCN)N1` (stereo not given), the Potency result in experiment [1], in experiment [2], in experiment [3], in experiment [4], in experiment [5] and in experiment [6] was “inactive” each time. In addition, the Potency entry in [8], in [9], in experiment [10] and in experiment [11] was “inactive” in each case. In addition, the result in [7] was inactive.
`NC1(C(=O)O)CCCCC1`: the Potency entry in [1], in experiment [2], in [3], in experiment [4], in [5] and in [6] was “inactive” throughout. The Potency result in experiment [8], in [9], in experiment [10] and in [11] was “inactive” in each case. The result in experiment [7] was inactive.
Take `O=c1oc(Cl)c(Cl)c2ccccc12`: the Potency result in experiment [1], in [5], in experiment [6], in experiment [8], in experiment [9] and in experiment [11] was “inactive” each time. The Potency was 13.1 µM (active) in [4] and 50.1 µM (active) in [10]. In [7], the result was inactive.
Consider `O=C(O)c1cc2cc(F)ccc2[nH]1`, for which the Potency entry in [1], in [2], in experiment [3], in experiment [4], in [5] and in experiment [6] was “inactive” in each case. Further, the Potency entry in [8] and in experiment [9] was “inactive” in each case. In addition, the outcome in experiment [7] was inactive. The Potency was 56.2 µM (active) in experiment [10] and 26.7 µM (active) in [11].
With `CN1CCc2cc(Cl)c(O)cc2[C@@H](c2ccccc2)C1`, the Potency result in [1], in [2], in [3], in [4], in experiment [5] and in [6] was “inactive” throughout. The Potency entry in experiment [8], in [9] and in experiment [11] was “inactive” in each case. Moreover, the result in [7] was inactive.
As for `Cn1cc(C(F)(F)F)nc1-c1ccc(OCC(O)CNCCOc2ccc(O)c(C(N)=O)c2)cc1` (stereo not given), the Potency result in experiment [1], in [2], in experiment [3], in [4], in experiment [5] and in experiment [6] was “inactive” in each case. Moreover, the Potency entry in experiment [8] and in experiment [9] was “inactive” throughout. Moreover, the result in experiment [7] was inactive. Further, the results for the Potency (in experiment [10]; in the experiment with Furin (Homo sapiens); in [11]) were 56.2 µM (active), 24.1 µM (active) and 26.7 µM (active), respectively.
With `COCc1nc2c([nH]1)c(=O)n(C)c(=O)n2CC(C)C`, the Potency result in experiment [1], in [2], in [3], in [4], in [5] and in experiment [8] was “inactive” throughout. Besides, the Potency result in experiment [9], in experiment [10] and in experiment [11] was “inactive” in each case. Further, the outcome in [7] was inactive.
Take `N=C(N)SCCc1cnc[nH]1`: the Potency entry in experiment [1], in experiment [3], in experiment [4], in experiment [5], in [6] and in experiment [8] was “inactive” in each case. For the same compound, the Potency result in [9], in experiment [10] and in experiment [11] was “inactive” in each case.
Consider `OCC1NCC(O)C(O)C1O` (stereo not given), for which the Potency result in experiment [1], in experiment [3], in experiment [4], in [5], in [6] and in experiment [8] was “inactive” in each case. Further, the Potency result in [9], in experiment [10] and in experiment [11] was “inactive” in each case. Also, the outcome in experiment [7] was inactive.
As to `NCCCCN=C(N)N`, the Potency entry in experiment [1], in experiment [2], in [4], in experiment [5], in experiment [6] and in [8] was “inactive” throughout. Moreover, the Potency result in [9], in experiment [10] and in [11] was “inactive” each time. Also, the outcome in experiment [7] was inactive.
For `Nc1ccc(N2C(=O)c3ccccc3C2=O)c(Cl)c1`, the Potency entry in experiment [1], in [2], in experiment [4], in experiment [5], in experiment [6] and in experiment [8] was “inactive” throughout. For the same compound, the Potency entry in experiment [9], in experiment [10] and in [11] was “inactive” throughout.
